Results from PubChem BioAssay AID720690 (Broad Institute, 2013).
Results with a measured potency or affinity are listed apart. Calls of active or inactive are those of the source.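 How the source made its calls: active means every repeat run showing a signal drop whose fitted half-maximal concentration is at most twice the top tested concentration; inconclusive means repeat runs disagree, or flat partial drop, or poor fit; inactive means the rest.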

Test: general mammalian cell viability loss – activator set, cherry-pick, cytotoxicity control for miR-122 modulator project, dose response (AID 720690)
Conditions: HEK293T viability, CellTiter-Glo luminescence, 48 h; series mostly up to 26 µM

SMILES	outcome
O=C(Nc1ccccc1)N1C[C@@H]2[C@H](c3ccccc31)[C@H](CO)N2C(=O)c1ccncc1	inactive
COCC(=O)N(C[C@@H]1N[C@H](CO)[C@H]1c1ccc(-c2cccnc2)cc1)C(C)C	inactive
C/C=C/c1ccc([C@H]2[C@@H](CNC(=O)c3ccncc3)N(C(=O)CC)[C@H]2CO)cc1	inactive
O=C(Cn1c(=O)c2ccccc2n(CC(=O)N2CCCCC2)c1=O)N1CCCCC1	inactive
Cc1ccc(S(=O)(=O)Nc2ccc3c(c2)C(=O)N(C)[C@@H]2CC[C@@H](CC(=O)NCCc4ccncc4)O[C@@H]2CO3)cc1	inactive
C[C@@H]1CN([C@H](C)CO)S(=O)(=O)c2ccc(C3=CCCC3)cc2O[C@@H]1CN(C)C(=O)C1CCOCC1	inactive
CN1C(=O)c2cc(NC(=O)Nc3ccccc3F)ccc2OC[C@@H]2O[C@H](CC(=O)O)CC[C@@H]21	inactive
COc1cccc(-c2ccc3c(c2)O[C@H](CN(C)C(=O)C2CCOCC2)[C@H](C)CN([C@@H](C)CO)S3(=O)=O)c1	inactive
Cc1cnc(NC(=O)c2cc3c(C)nn(-c4ccccc4)c3s2)s1	inactive
Cc1ccccc1NC(=O)Nc1ccc2c(c1)C(=O)N(C)[C@@H]1CC[C@H](CC(=O)NCC3CC3)O[C@@H]1CO2	inactive
COc1ccccc1NC(=O)Nc1ccc2c(c1)C(=O)N(C)[C@H]1CC[C@H](CC(=O)Nc3ccc4c(c3)COC4)O[C@@H]1CO2	inactive
COCC(=O)N(C)C[C@H]1Oc2cc(C#Cc3cccnc3)ccc2S(=O)(=O)N([C@H](C)CO)C[C@H]1C	inactive
O=c1c2c3c(sc2nc2n1CCC2)CCCC3	inactive
CO[C@@H]1CN(C)C(=O)c2cc(NC(=O)NC(C)C)ccc2OC[C@H](C)N(Cc2cncnc2)C[C@H]1C	inactive
NC(=O)c1cn(-c2ccccc2)nc1-c1cc2ccccc2oc1=O	inactive
COc1ccc(N2CCc3c(C)nc4c(OC)cc(OC)cc4c32)c(OC)c1	inactive
O=C(Cc1cccnc1)N1[C@@H](CO)[C@@H]2c3ccccc3NC[C@@H]21	inactive
CCN(C[C@@H]1N[C@H](CO)[C@H]1c1ccc(-c2ccc(F)cc2)cc1)C(=O)COC	inactive
Cc1ccc(S(=O)(=O)NCCCNS(C)(=O)=O)cc1	inactive
CCCCCn1c(=O)[nH]c2cc(C(=O)NCCN3C(C)CCCC3C)ccc2c1=O (centres undefined)	inactive

SMILES	outcome
Cc1nn(C)cc1NC(=O)C[C@@H]1CC[C@H]2[C@@H](COc3ccc(NC(=O)Nc4cccc(Cl)c4)cc3C(=O)N2C)O1	inactive
Cc1ccccc1-c1ccc2c(c1)O[C@@H](CN(C)C(=O)Nc1ccc(F)cc1)[C@@H](C)CN([C@@H](C)CO)S2(=O)=O	inactive
COCC(=O)Nc1ccc2c(c1)C(=O)N(C)[C@H]1CC[C@@H](CC(=O)NCCCN(C)C)O[C@H]1CO2	inactive
CC(C)CC#Cc1ccc2c(c1)O[C@H](CN(C)C(=O)c1cnccn1)[C@H](C)CN([C@H](C)CO)S2(=O)=O	inactive
C/C=C/c1ccc([C@H]2[C@@H](CO)N(C(=O)C3CC3)[C@H]2CN(C)C(=O)CC2CC2)cc1	inactive
CCS(=O)(=O)Nc1ccc2c(c1)C(=O)N(C)[C@@H]1CC[C@@H](CC(=O)NCCCN3CCOCC3)O[C@@H]1CO2	inactive
COC(=O)C[C@@H]1CC[C@@H]2[C@H](COc3ccc(NC(=O)Nc4cccc(F)c4)cc3C(=O)N2C)O1	inactive
CN1C(=O)c2cc(NC(=O)c3cccc(F)c3)ccc2OC[C@H]2O[C@@H](CC(=O)O)CC[C@H]21	inactive
O=c1c2cc(N3CCOCC3)ccc2[nH]c(=S)n1CCCN1CCCC1	inactive
CCC(=O)N(C)C[C@H]1Oc2cc(C#Cc3ccccc3)ccc2S(=O)(=O)N([C@@H](C)CO)C[C@H]1C	inactive
CCN(C[C@H]1[C@H](c2ccccc2)[C@H](CO)N1C(=O)COC)S(C)(=O)=O	inactive
COC(=O)C[C@@H]1CC[C@H]2[C@@H](COc3ccc(NC(=O)Nc4ccccc4C)cc3C(=O)N2C)O1	inactive
CCc1nc2sc(C)c(C)c2c(=O)n1CCO	inactive
CCN(CC)CCOc1cccc(C(C)C)c1	inactive
C/C=C/c1ccc([C@H]2[C@@H](CO)N(C(C)=O)[C@@H]2CN(C(=O)COC)C(C)C)cc1	inactive
C/C=C/c1ccc([C@H]2[C@@H](CO)N(Cc3ccccn3)[C@@H]2CNC(=O)CC)cc1	inactive
CNC(=O)C[C@@H]1CC[C@@H]2[C@H](COc3ccc(NC(=O)Nc4cccc(C)c4)cc3C(=O)N2C)O1	inactive
C[C@@H]1CN([C@@H](C)CO)S(=O)(=O)c2ccc(C#Cc3ccncc3)cc2O[C@@H]1CN(C)C(=O)C1CCOCC1	inactive
CN(C(=O)C12CC3CC(CC(C3)C1)C2)C1CCS(=O)(=O)C1 (centres undefined)	inactive
